Assay outcomes (PubChem)
PGC1a acetyl inh: PGC1a acetylation modulation, inhibitor mode. U2OS PGC1a acetylation, AlphaScreen anti-acetyl-lysine; with virally co-expressed GCN5 acetyltransferase. inhibition, % at 15.6 µM. hit rate 0.17% among 350,000;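 active = every replicate shows inhibition of at least 40%; inconclusive = mean inhibition at least 40% but some replicate below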;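 also: 0% = neutral control wells and 100% = positive control wells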
Ecoli rRNA inh: inhibitors of bacterial rRNA selective over humanized ribosomes. E. coli WT GFP vs humanized-ribosome RFP mutants, fluorescence, 24 h; stronger effect = lower value; DMSO median 0, no signal -100. GFP signal change (wild-type ribosome), % (concentration not given with the values). hit rate 1.6% among 350,000. AID 720706;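 active = significant combined selectivity score with lowered wild-type GFP, culture density cut under 30%, mutant RFP and density less affected; inactive = any of these conditions unmet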
SIRT5 block: sirtuin-5 (human) deacylase inhibition | Q9NXA8 | Purified SirT5, succinyl-peptide AMC, trypsin-coupled fluorescence | inhibition, % at 15 µM | hit rate 1.1% among 330,000; in the data active = inhibition above about 15%; inconclusive = no clear call, values can overlap the other calls
Target sequence (Q9NXA8 whole entry, looked up): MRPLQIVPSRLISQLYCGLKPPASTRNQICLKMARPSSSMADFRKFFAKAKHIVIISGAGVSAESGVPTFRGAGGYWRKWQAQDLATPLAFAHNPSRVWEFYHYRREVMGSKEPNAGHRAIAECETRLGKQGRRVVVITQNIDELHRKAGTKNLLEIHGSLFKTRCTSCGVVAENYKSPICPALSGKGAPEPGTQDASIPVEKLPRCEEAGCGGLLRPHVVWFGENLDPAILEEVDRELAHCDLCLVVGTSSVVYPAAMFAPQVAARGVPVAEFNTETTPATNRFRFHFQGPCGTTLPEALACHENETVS
EWS-Fli inh: EWS/Fli transcriptional activity inhibition. A673 NR0B1-luciferase reporter, viability-normalised. inhibition, % at 12.6 µM. hit rate 0.67% among 350,000. AID 651661;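 active = mean inhibition of at least 50% after viability correction, with every replicate also passing that limit; inconclusive = mean reaches 50% but only one of two replicates passes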;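 also: firefly luciferase signal divided by Alamar Blue viability fluorescence both relative to DMSO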
PAX8 inh HTS: PAX8 transcriptional activity inhibition; RMG-I TPO-luciferase reporter, SteadyGlo, 24 h; inhibition, % at 12.6 µM; hit rate 1.2% among 360,000; AID 652154;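 active = mean replicate inhibition at least 60% with every replicate also reaching 60%; inconclusive = only one of the two criteria is met; inactive = mean below 60% and not all replicates reaching 60%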;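 also: luciferase light reporting Pax8 driven TPO promoter activity; plate controls were median of neutral control wells for no effect and mitoxantrone controls for full effect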
LGR2 antag: blocks bursicon-induced cAMP signaling via Drosophila LGR2; HEK293 LGR2, CRE-luciferase, bursicon-stimulated, 4 h; inhibition, % at 9.99 µM; hit rate 0.35% among 380,000; AID 720647;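 active = drop in luminescence signal, shown as inhibition above about 50% in the replicate tests, limit read from the data, passing the limit was not always enough; inconclusive = probably only some replicates passing the limit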;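 also: agonist challenge used bursicon conditioned medium at about half maximal strength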
The depositor's hits bear a star. Only some compounds are listed: those with a hit (about 3.4% of all), similar ones and a draw of the others.

What do the screens show for `Cc1nn(-c2ccccc2)c(Cl)c1/C=N/Nc1nc2ccccc2[nH]1`?
Ecoli rRNA inh: -8; SIRT5 block: -2; EWS-Fli inh: -4; PAX8 inh HTS: -72; LGR2 antag: -29

What do the screens show for `CC(C)CC#Cc1ccc2c(c1)O[C@H](CN(C)S(=O)(=O)c1cccc(F)c1)[C@H](C)CN([C@@H](C)CO)S2(=O)=O`?
PGC1a acetyl inh: -7; Ecoli rRNA inh: 1; SIRT5 block: 17*; EWS-Fli inh: 44; LGR2 antag: 2

Results for O=C(N[C@H]1CC[C@@H](CCNS(=O)(=O)c2ccccc2)O[C@H]1CO)c1cccc(F)c1 ?
PGC1a acetyl inh: -3; Ecoli rRNA inh: 0; SIRT5 block: 1; EWS-Fli inh: -5; PAX8 inh HTS: 6; LGR2 antag: -8

Results for COc1ccc2c3c(n(C)c2c1)[C@@H](CO)N(CC1CCOCC1)CC31CCN(C(C)=O)CC1 ?
Ecoli rRNA inh: 9; SIRT5 block: -1; EWS-Fli inh: -4; LGR2 antag: 3

What do the screens show for `Cc1noc(C)c1S(=O)(=O)N(C)C[C@@H]1OCCCC[C@@H](C)Oc2ccc(NC(=O)Nc3cccc4ccccc34)cc2C(=O)N([C@H](C)CO)C[C@@H]1C`?
PGC1a acetyl inh: 5; Ecoli rRNA inh: 0; SIRT5 block: 20*; EWS-Fli inh: -1; PAX8 inh HTS: -2; LGR2 antag: -4

How did NC(=O)[C@@H]1CC2(CC(c3cccc(NC(=O)COc4ccc(Cl)cc4)c3)=NO2)CN1C(=O)COc1ccc(Cl)cc1 (stereo partly drawn) do in these assays?
PGC1a acetyl inh: 3; Ecoli rRNA inh: 0; EWS-Fli inh: 8; PAX8 inh HTS: inconclusive; LGR2 antag: 15

What do the screens show for `COc1ccc(C2NC(=S)NC3=C2CCCC3=C2SCCS2)cc1` (stereo not drawn)?
PGC1a acetyl inh: 45*; Ecoli rRNA inh: 12; SIRT5 block: -3; EWS-Fli inh: 63*; PAX8 inh HTS: 102*; LGR2 antag: -5

Results for CC(C)CC#Cc1ccc([C@@H]2[C@@H](CO)N3C(=O)CN(C(=O)c4ccccn4)C[C@@H]23)cc1 ?
PGC1a acetyl inh: -1; Ecoli rRNA inh: 2; SIRT5 block: -2; EWS-Fli inh: -2; LGR2 antag: 17

What do the screens show for `C[C@H](CO)N1C[C@H](C)[C@@H](CN(C)Cc2ccc(C(F)(F)F)cc2)Oc2c(NC(=O)CCCCCC(=O)Nc3ccccc3N)cccc2C1=O`?
PGC1a acetyl inh: -32; Ecoli rRNA inh: -7; SIRT5 block: 3; PAX8 inh HTS: 69*; LGR2 antag: 1

What do the screens show for `Cc1ccc(NC(=S)NCC(C)CSc2ccc(Cl)cc2)cc1` (stereo not drawn)?
PGC1a acetyl inh: -4; Ecoli rRNA inh: -27*; SIRT5 block: -10; EWS-Fli inh: -1; PAX8 inh HTS: -6; LGR2 antag: 21

How did Clc1ccc(Cl)c(OCCN2CCCC2)c1 do in these assays?
Ecoli rRNA inh: 4; SIRT5 block: 16*; EWS-Fli inh: 4; PAX8 inh HTS: -43

Results for Cc1ccccc1-c1ccc(C2[C@@H]3CN(C(=O)NC4CCCCC4)C[C@H]2N3)cc1 (stereo partly drawn) ?
PGC1a acetyl inh: -33; Ecoli rRNA inh: -60; EWS-Fli inh: -2; PAX8 inh HTS: 37; LGR2 antag: -10

How did Cc1ccc(S(=O)(=O)N(C)C[C@@H]2OCCCC[C@H](C)Oc3ccc(NS(=O)(=O)c4ccc(Cl)cc4)cc3C(=O)N([C@@H](C)CO)C[C@@H]2C)cc1 do in these assays?
PGC1a acetyl inh: -1; Ecoli rRNA inh: 0; SIRT5 block: 22*; EWS-Fli inh: -21; PAX8 inh HTS: 68*; LGR2 antag: 41

Results for CCOC(=O)N1CCN(C(=O)CCS(=O)(=O)c2ccc3c(c2)CC(C)N3C(=O)CC)CC1 (stereo not drawn) ?
PGC1a acetyl inh: 3; Ecoli rRNA inh: 9; SIRT5 block: -3; PAX8 inh HTS: -1; LGR2 antag: 28

How did O=C(NC1=NCCS1)c1sc2cc(Cl)cc(Cl)c2c1Cl do in these assays?
PAX8 inh HTS: -19; LGR2 antag: -3

How did CCCCn1cnc2c(c(-c3ccccc3)c(-c3ccccc3)n2Cc2ccco2)c1=N do in these assays?
PGC1a acetyl inh: -24; SIRT5 block: 1; EWS-Fli inh: 46; PAX8 inh HTS: 100*

Results for O=C(N/N=C/c1ccccn1)c1ccncc1 ?
PGC1a acetyl inh: -4; Ecoli rRNA inh: 9; SIRT5 block: 6; EWS-Fli inh: -11; PAX8 inh HTS: -19; LGR2 antag: -13

Results for O=S1c2ccccc2Nc2ccccc21 ?
Ecoli rRNA inh: 4; SIRT5 block: 25*; EWS-Fli inh: 2; PAX8 inh HTS: -5

Results for Cc1ccc(S(=O)(=O)N(C)C[C@@H]2OCCCC[C@@H](C)Oc3ccc(NS(C)(=O)=O)cc3C(=O)N([C@H](C)CO)C[C@H]2C)cc1 ?
PGC1a acetyl inh: 3; Ecoli rRNA inh: -2; SIRT5 block: 1; EWS-Fli inh: 2; PAX8 inh HTS: -2; LGR2 antag: -4

What do the screens show for `C[C@@H]1CCCCO[C@@H](CN(C)S(=O)(=O)c2ccccc2)[C@@H](C)CN([C@@H](C)CO)C(=O)c2cc(NS(=O)(=O)c3cccs3)ccc2O1`?
PGC1a acetyl inh: 4; Ecoli rRNA inh: -1; SIRT5 block: 2; EWS-Fli inh: 2; PAX8 inh HTS: -15; LGR2 antag: -37

What do the screens show for `C[C@@H]1CN([C@@H](C)CO)C(=O)Cc2cc(NC(=O)Nc3ccc(C(F)(F)F)cc3)ccc2O[C@@H]1CN(C)C(=O)NC1CCCCC1`?
PGC1a acetyl inh: -7; Ecoli rRNA inh: 1; SIRT5 block: 3; EWS-Fli inh: 59*; PAX8 inh HTS: 25; LGR2 antag: 10

How did O=C1CC2(CCCCC2)Oc2ccccc21 do in these assays?
PGC1a acetyl inh: 1; Ecoli rRNA inh: 14; SIRT5 block: 31*; EWS-Fli inh: 2; PAX8 inh HTS: 3; LGR2 antag: 9

How did O=S1(=O)CC(N2CCCC2)CN1Cc1cn(Cc2ccccc2)nn1 (stereo not drawn) do in these assays?
Ecoli rRNA inh: 9; SIRT5 block: 28*; EWS-Fli inh: -1; PAX8 inh HTS: -2; LGR2 antag: -17

Results for O=C(NCCc1ccccc1)[C@H]1N[C@H]2c3ccc(-c4ccccc4)c(=O)n3C[C@H]2[C@@H]1CO ?
Ecoli rRNA inh: -7; SIRT5 block: -27; EWS-Fli inh: 0; LGR2 antag: -5

What do the screens show for `CC(c1ccon1)N(C)C(=O)c1cccc(OC2CCN(S(C)(=O)=O)CC2)c1` (stereo not drawn)?
PGC1a acetyl inh: 5; Ecoli rRNA inh: 4; SIRT5 block: 15*; EWS-Fli inh: -4; PAX8 inh HTS: -1; LGR2 antag: -7

What do the screens show for `Cc1cccc(C(=O)OCC(=O)c2ccc3c(c2)OCO3)c1O`?
Ecoli rRNA inh: 7; SIRT5 block: -3; EWS-Fli inh: -12; PAX8 inh HTS: -285; LGR2 antag: -64

What do the screens show for `COc1ccc(S(=O)(=O)Nc2ccc3c(c2)C(=O)N([C@@H](C)CO)C[C@H](C)[C@H](CN(C)Cc2ccc(C(F)(F)F)cc2)OCCCC[C@H](C)O3)cc1`?
PGC1a acetyl inh: 8; Ecoli rRNA inh: -2; SIRT5 block: 8; EWS-Fli inh: 18; PAX8 inh HTS: 108*; LGR2 antag: -1

Results for O=C(COc1ccc(F)cc1Cl)Nc1cccc(S(=O)(=O)N2CCCC2)c1 ?
PGC1a acetyl inh: -3; Ecoli rRNA inh: -37; SIRT5 block: 13; EWS-Fli inh: 4; PAX8 inh HTS: -26; LGR2 antag: -4
